Results: PubChem BioAssay AID1159580 (chemical genetic matrix, 2015)
Hit rate of the full screen: of about 5,500 compounds, about 2,000 (36%) were called active. Not shown: some 18% with an inconclusive outcome. No stated cut-off is given here; in the data, active means normalized growth mostly below about 0.91 (no sharp cut-off); inconclusive means no clear call, values can overlap the other calls; inactive means mostly above about 0.92. The list shows a part of the results.

Test: chemical genetic growth profiling, strain panel (AID 1159580);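 further: tested at 20 µM; growth read once vehicle control cultures reached saturation at 30 °C; 1 = growth at the plate median or of vehicle wells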
Conditions: growth OD
[1] = S. cerevisiae deletion strains, locus YJR075W, strain HOC1, stronger effect = lower value
[2] = S. cerevisiae deletion strains, locus YMR307W, strain GAS1, stronger effect = lower value
[3] = S. cerevisiae deletion strains, locus YPL055C, strain LGE1, stronger effect = lower value

Measured: normalized growth

OC(CNCCc1cccs1)COc1ccccc1 (stereo unspecified)
inactive: S. cerevisiae deletion strains, locus YAL013W, strain DEP1, stronger effect = lower value 0.995 | S. cerevisiae deletion strains, locus YBR229C, strain ROT2, stronger effect = lower value 0.987 | S. cerevisiae deletion strains, locus YCL061C, strain MRC1, stronger effect = lower value 0.994 | S. cerevisiae deletion strains, locus YDL101C, strain DUN1, stronger effect = lower value 0.999 | S. cerevisiae deletion strains, locus YDL134C, strain PPH21, stronger effect = lower value 0.986 | S. cerevisiae deletion strains, locus YDR150W, strain NUM1, stronger effect = lower value 0.976 | S. cerevisiae deletion strains, locus YEL061C, strain CIN8, stronger effect = lower value 0.998 | S. cerevisiae deletion strains, locus YGR078C, strain PAC10, stronger effect = lower value 0.989 | S. cerevisiae deletion strains, locus YHR030C, strain SLT2, stronger effect = lower value 0.934 | S. cerevisiae deletion strains, locus YHR087W, strain rtc3, stronger effect = lower value 0.998 | S. cerevisiae deletion strains, locus YJR043C, strain POL32, stronger effect = lower value 0.994 | [1] 1.01 | S. cerevisiae deletion strains, locus YKL190W, strain CNB1, stronger effect = lower value 0.982 | S. cerevisiae deletion strains, locus YLR039C, strain RIC1, stronger effect = lower value 0.944 | S. cerevisiae deletion strains, locus YLR058C, strain SHM2 (second series), stronger effect = lower value 0.991 | S. cerevisiae deletion strains, locus YLR085C, strain ARP6, stronger effect = lower value 1.08 | S. cerevisiae deletion strains, locus YLR262C, strain YPT6, stronger effect = lower value 0.831 | S. cerevisiae deletion strains, locus YML094W, strain GIM5, stronger effect = lower value 1.06 | S. cerevisiae deletion strains, locus YMR219W, strain ESC1, stronger effect = lower value 1 | S. cerevisiae deletion strains, locus YMR263W, strain SAP30, stronger effect = lower value 0.99 | [2] 1.13 | S. cerevisiae deletion strains, locus YNL153C, strain GIM3, stronger effect = lower value 0.995 | S. cerevisiae deletion strains, locus YNL298W, strain CLA4 (second series), stronger effect = lower value 0.964 | S. cerevisiae deletion strains, locus YNL322C, strain KRE1, stronger effect = lower value 1 | S. cerevisiae deletion strains, locus YNR030W, strain Alg12, stronger effect = lower value 1 | S. cerevisiae deletion strains, locus YOL006C, strain TOP1, stronger effect = lower value 0.939 | [3] 1.03 | S. cerevisiae deletion strains, locus YPL241C, strain CIN2, stronger effect = lower value 1.02 | S. cerevisiae deletion strains, locus YPR135W, strain CTF4, stronger effect = lower value 0.949 | S. cerevisiae strains, strain wild type, stronger effect = lower value 0.967

N=c1c[n+](N2CCOCC2)[n-]o1
inactive: S. cerevisiae deletion strains, locus YAL040C, strain CLN3, stronger effect = lower value 1 | S. cerevisiae deletion strains, locus YCL061C, strain MRC1 (second series), stronger effect = lower value 1.02 | S. cerevisiae deletion strains, locus YDR363W, strain ESC2, stronger effect = lower value 1.01 | S. cerevisiae deletion strains, locus YER002W, strain NOP16, stronger effect = lower value 1 | [1] 1.01 | [2] 1.01 | S. cerevisiae deletion strains, locus YNL175C, strain NOP13, stronger effect = lower value 1.01 | S. cerevisiae deletion strains, locus YNL197C, strain WHI3, stronger effect = lower value 0.999 | S. cerevisiae deletion strains, locus YNL224C, strain SQS1, stronger effect = lower value 1.02 | S. cerevisiae deletion strains, locus YOR083W, strain WHI5 (second series), stronger effect = lower value 1.01 | [3] 1.02
